In all, about 4,000 sequences were measured (“arbitrary fluorescence units”: median about 830, highest 2% from about 6,500 on). What follows is part of a selection rich in the highest values, with near analogues and random picks from the rest.
target: RUNX1 (UniProt Q01196); test: RUNX1 binding intensity (PBM fluorescence), RUNX1 alone (arbitrary fluorescence units); higher = stronger binding; conditions: RUNX1 concentration 2 nM; ETS1 concentration 0 nM
Procedure: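 gcPBM on 36-bp genomic-derived probes (partner site mutated) containing one RUNX1 site and no ETS1 site. Recombinant human RUNX1 (2 nM) was incubated alone or with ETS1 (25 nM) and detected by anti-RUNX1 antibody fluorescence. Values are medians over 4 replicate spots (not normalised). The probes sit in constant array flanks that are not printed.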

RUNX1, sequence (Q01196 whole entry): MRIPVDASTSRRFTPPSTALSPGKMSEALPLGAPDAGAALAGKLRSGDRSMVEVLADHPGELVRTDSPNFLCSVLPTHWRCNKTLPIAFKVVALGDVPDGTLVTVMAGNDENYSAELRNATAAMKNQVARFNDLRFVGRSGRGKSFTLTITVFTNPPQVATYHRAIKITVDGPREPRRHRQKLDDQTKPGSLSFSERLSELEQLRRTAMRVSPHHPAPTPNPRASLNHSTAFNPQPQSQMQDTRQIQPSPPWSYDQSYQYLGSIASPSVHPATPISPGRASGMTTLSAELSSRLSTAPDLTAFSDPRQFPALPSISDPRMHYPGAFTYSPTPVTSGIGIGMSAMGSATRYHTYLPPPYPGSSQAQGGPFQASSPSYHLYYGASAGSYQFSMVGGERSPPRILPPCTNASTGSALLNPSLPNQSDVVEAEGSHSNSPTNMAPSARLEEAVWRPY

| Sequence | RUNX1 binding intensity |
| --- | --- |
| AGCACCACATTCTACACCTCCACCTCATGCTGCGTC | 1180 |
| GGCACGAAAGAGCTGATGCATTTCAACCGCAGCCTG | 1160 |
| CGTTTACTGTCTGGGACTGCGCCCACGCGGTCACGT | 871 |
| GCCGTGAATGCGGGCTCTCCTGCCGTAAGCTGCCCC | 824 |
| GCAGAAACAGAAAGAGACAGGGCTGACCGCAGCAGG | 1360 |
| AGTATACTGTGGTGAGAAACTGCCTGCCATACCAGC | 824 |
| GACATGTGGCTATTTTGGGCAATTGCCTGAGGAGGC | 720 |
| CCTTAGCACAGACCACCATCTACGGGAATTCCTAAG | 912 |
| CTTGCCACACTGCCTCTTGTTTTGAACCACTATATT | 2040 |
| ACTCTGCGGCCCAGCTGCTTCTGTGCACAGGCAATA | 791 |
| CATTGTGGGCGCTGTAGTCCAGCTGGAACCTGTTTG | 760 |
| CTGGAACCGCAGGATCCTTGCTGCGTCCTCTCGGTC | 2340 |
| TTACAGGGGCCGGGAGTGGCCTGCGGGCGGAGAAGT | 738 |
| CCGAGAAGTGGAACCGCCAGGCGGAGGGGGCGGAGT | 767 |
| ATGTTAACACCCTGCCATGAAAACCGCAAGAAGGGC | 11200 |
| TCCACAGCCGGTTTCGGCCGGTTCCCACAAGCCCCT | 909 |
| CAGTCGCCAGAAACCACAGCACTTCGGCCTGCTTCA | 1480 |
| CAGGCTGCTTCAGGCGCGCGGCAGAGCGGTCAGAGC | 716 |
| TCGTGAAAAAGGAGGTGGATAAAGTGGTTACGGCAA | 779 |
| CTGACAGCCTCCGCACAAAGCGCGGTCTATTTCTCC | 918 |
| GTGACCACTGCCTAGTTACTGCCAGCTGAACGAAGG | 729 |

| Sequence | RUNX1 binding intensity |
| --- | --- |
| CCAGCATGTGGGCTCTGAACCTGAAGCAACAGGCTC | 796 |
| GAGTGGGCGGTAACTCGCAGGCCGAACGTGACGCAA | 740 |
| CGTTTACTGTGGCTGCAGCTCTCCCCACCCACACAC | 979 |
| GGCATCCCCTTGCGGCCATCACTTTCTATGCCCTCA | 1250 |
| AAGTTCGCAACCGCCAAGAGGGGAGACGGGCTGCGC | 764 |
| CACCCGAACTGAAACACCTGCGGCTGAGGGGAGGGG | 1030 |
| CCCCTCAATTCCCTCAACCCTTCCCACAAACTGGGA | 1730 |
| TTGCCGTAACCACTTTATCCACCTCCTTTTTCACGA | 2720 |
| CCGGGGTAAACCACGACACGACTCCCTGCCGTGTGG | 886 |
| CCTAAGTAACCACATTCTCGCTTGCTCCTTCCACAC | 3680 |
| ACCTGATGCCGGGGCACCGCCAGATGTGGCCACGAG | 872 |
| GGGGCAGTGGTCACAGGAGGATCTTGCTGGAGTCAT | 697 |
| TGAAGGCAATTGACGAACACGTGACGCGGTCGGGCG | 721 |
| GACGCAGCATGAGGTGGAGGTGTAGAATGTGGTGCT | 760 |
| CATGAGAAACACCCTGCCCAACCACCTGACTACAAG | 1080 |
| AGTTGCATACGCGGTATTGGGCAGGCAATGGCAGGG | 738 |
| GGCTGGAAAGGGTCTTGAGAGGAGGTGGTTGCCTTA | 705 |
| CCACACGGCAGGGAGTCGTGTCGTGGTTTACCCCGG | 752 |
| CAGCATGTGGGTGCACACACCGATTCCTTAGAGGTT | 811 |
| GGAGGAAGGCAGCAAAGAAAGAGGTGGTTTCGGCAC | 783 |
| GAGCGCGGCACTCGCCACGGTAAGGATTACCACAGG | 742 |

| Sequence | RUNX1 binding intensity |
| --- | --- |
| TCCACAATTCCCAGGAGTCTCTGCGGCCGCGCGGAG | 830 |
| ACCTCCACCACAAAGAACAAAAAACGAAGGATAAAA | 1520 |
| AGATTCTAGGCAGTGTCTGTAGCCGCAGCTGAGGGT | 736 |
| GAGGTGGTCAGAGCCTCCCTTGACATGAAACAAGAA | 724 |
| GGCGGGAGAGGAGGCCGGGCGGCCGCAGCTGCCTGT | 669 |
| TGGCTACCCGAAAGGCGCGTTGGCTGCGGCTACGCA | 733 |
| GCCGCGGTGCCTGCCGGGACAGCGAGTTCAGCCGGG | 738 |
| GACCACCTCCTTTCTGTGTTTTGTGGTTTCACAACT | 2680 |
| GGGCTTACGGCTGAACCCATGGCTGCGGGCTGTGCT | 704 |
| ACCCCAAGCCCACAAACCCACCTGAAGGAACCAACT | 1200 |
| CCGCTGCGGCTGCGCGCTACGTCACTACGTTCGGCG | 768 |
| CAGTCAGACGGGAGCCCGGCTTCTGTGGTGCCTGCC | 696 |
| GCTCTGGCCGAAGATGTCCCTGCGGTGCAGCTGCCG | 796 |
| CCAGCCGTAAGCCCCGCCCCCTAGAGGCACCGCGGA | 882 |
| CTGTGGGTTCGGCAGTAAACTCTGACCTCCTATTTA | 892 |
| ACTTGACTGCCTGTGGGGTGTGTGGTGTCTGCACTT | 822 |
| GGGCAGGCCGTATGTGGGAGACCACAAAGCCCAAGG | 787 |
| CTCAGCCCACCGCTGCGCGGCCGAAAGTCGGAGGTT | 760 |
| TGGGGTGTCCGAGCCGCCCCCGAACCGCGCACCCGA | 796 |
| TTGCACTCTGCGGGGACGGGAGAAGGAACGAAAAAT | 805 |
| TGTCTGAGGTTTCTCTGTGAACATGAAGCTGAGAAC | 790 |

Source: the supplement of paper PMC10681739
